# Data reported in ChEMBL document CHEMBL3433997, “St. Jude Leishmania screening dataset” (2016).
# Target: Solute carrier family 2, facilitated glucose transporter member 1 (Homo sapiens) (UniProt P11166)
# Assay: ST_JUDE_LEISH: Cytotoxicity at 2uM final concentration against transgenic Leishmania Mexicana promastigotes LmGLUT1 that are glucose transport deficient and complemented with the human glucose transporter GLUT1. Activity is measured by DNA content using SYBR green in vitro
# Assay type: functional
# Sequence of Solute carrier family 2, facilitated glucose transporter member 1 (Homo sapiens) (P11166 whole entry): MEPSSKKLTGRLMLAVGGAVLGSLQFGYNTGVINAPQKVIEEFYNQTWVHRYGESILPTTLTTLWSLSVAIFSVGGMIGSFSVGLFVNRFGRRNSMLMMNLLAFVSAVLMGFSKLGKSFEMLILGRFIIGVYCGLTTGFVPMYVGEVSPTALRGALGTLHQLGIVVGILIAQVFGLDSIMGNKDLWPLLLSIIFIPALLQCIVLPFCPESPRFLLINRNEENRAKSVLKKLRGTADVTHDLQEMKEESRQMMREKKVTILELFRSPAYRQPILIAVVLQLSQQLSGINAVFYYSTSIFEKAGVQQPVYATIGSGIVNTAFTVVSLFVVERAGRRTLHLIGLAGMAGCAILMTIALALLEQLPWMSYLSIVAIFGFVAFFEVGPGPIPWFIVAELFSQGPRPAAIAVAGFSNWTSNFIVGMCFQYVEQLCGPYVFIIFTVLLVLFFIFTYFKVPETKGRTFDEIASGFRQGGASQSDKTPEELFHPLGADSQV
row,Structure (SMILES),inhibition [%]
1,Oc1ccc(CCNc2nc(NCCCOc3ccccc3-c3ccc(F)cc3)nc(N3CCNCC3)n2)cc1,13.3
2,Cc1cccc(-n2nc(C)c3c2NC(=O)CC3C(=O)c2ccc(Cl)s2)c1 (stereo not given),1.99
3,COc1cc2c(cc1N1CCN(C)CC1)N(C(=O)Nc1ccc(-c3ccncc3)c(Cl)c1Cl)CC2,0.34
4,COc1c(Br)cc(Br)cc1C(C)=O,3.62
5,C[C@H](NC(=O)[C@H](Cc1ccccc1)NC(=O)OC(C)(C)C)C(=O)N[C@@H](CC1CCCCC1)C(O)CN (stereo not given in full),-1.66
6,Cc1ccc(Cn2nc(Cl)c(N3CCCNCC3)cc2=O)cc1NC(=O)Nc1ccc(-c2ccccc2)cc1,-1.89
7,O=C(NCc1ccccc1)Nc1ccc(-c2cccc(-c3nc4cc(C(F)(F)F)ccc4[nH]3)c2)cc1,-0.99
8,O=C(Nc1ccc(OC2CCN(Cc3ccc(F)cc3)C2)c(Cl)c1)c1ccccc1 (stereo not given),8.62
9,Cc1cccc2nc(-c3ccc(-c4cccc(CN5CCN(CC6CCCN(C)C6)CC5)c4)s3)[nH]c12 (stereo not given),7.18
10,OC(CNCc1ccccc1OCc1ccccc1)c1cccc(I)c1 (stereo not given),3.99
11,Cc1cc(N(CCO)CCCN2CCCCC2)nc(Nc2ccc(Cl)cc2)n1,1.77
12,CS(=O)(=O)N1CC2(CCN(CCC(NC(=O)Nc3ccccc3)c3ccc(Cl)c(Cl)c3)CC2)c2ccccc21 (stereo not given),3.59
13,CNCCNCc1ccc(-c2ccc(-c3nc4cc(F)ccc4[nH]3)s2)cc1,9.52
14,COc1ccc(N2CCN(CCCN3CCN(C(=O)c4ccc(/C=C/c5ccc(Cl)c(Cl)c5)cc4)CC3)CC2)c(OC)c1,6.35
15,N#Cc1ccc(CN2CCC(Oc3ccc(NC(=O)c4cccs4)cc3)C2)cc1 (stereo not given),2.68
16,Oc1ccc2[nH]c(-c3ccc(OC(F)(F)F)cc3)nc2c1CNC1CCCC1,2.65
17,CC(C)Oc1ccc2ccccc2c1CNCCCCCCNCc1c(OC(C)C)ccc2ccccc12,31.1
18,Cc1cc(O)c(-c2cc(C(=O)Nc3cccnc3)[nH]n2)cc1C,7.05
19,Cc1cc(-c2ccc(NC(=O)N3CCc4cc(Cl)c(N5CCN(C)CC5)cc43)cc2)ccc1C#N,78.1
20,CC(=O)N1N=C(c2ccc(Cl)cc2)Sc2c1nc(-c1ccccc1)n2C(C)=O,2.66

row,Structure (SMILES),inhibition [%]
1,COCCn1c(-c2cccc(Cl)c2)nn(-c2ccc([N+](=O)[O-])cc2Cl)c1=S,4.03
2,Cc1c(CCNC(=O)CCCN2CC(C)CC(C)C2)c2ccccc2n1C (stereo not given),1.14
3,Cc1cc(N[C@@H](Cc2ccccc2)C(=O)NCCc2ccccc2)nc(NCC2CCCCC2)n1,2.97
4,Cn1c(NC(=O)c2ccc(CNC(=O)c3ccc(O)c(-c4ccc(Cl)c(Cl)c4)c3)cc2)nc2ccccc21,4.29
5,CC1CCCCC1N(C)C1CCN(CCCNC(=O)C=Cc2cccc(C(F)(F)F)c2)CC1 (stereo not given),4.22
6,COc1ccc(-c2ccc(NC(=O)c3ccc(Cl)cc3)cc2)cc1CN1CCCN(C)CC1,5.26
7,CN1CCC(N(Cc2ccc(-c3cnc(NCc4ccccc4)nc3)cc2)S(=O)(=O)c2ccccc2)CC1,14
8,O=S(=O)(NCCN1CCCC1)c1ccc(-c2ccccc2CNC2Cc3ccccc3C2)cc1,66.1
9,O=C(Nc1ccc(-c2nc3ccccc3[nH]2)cc1)c1ccc(Cl)s1,3.19
10,Cc1cc2c(cc1C(F)(F)F)N(C(=O)Nc1ccc(C(=O)NCCN3CCCC3)cc1)CC2,1.29
11,NC(=O)c1cccc(C(=O)Nc2cccc(-c3cccc(-c4nc5cc(C(F)(F)F)ccc5[nH]4)c3)c2)c1,-0.51
12,Cc1cc(=NN=Cc2ccc(F)cc2)c2cc(C(F)(F)F)ccc2[nH]1,2.35
13,Cc1cccc(-c2nn(-c3ccccc3)cc2C(=O)Nc2nnc(C)o2)c1,-1.38
14,CCn1c(-c2nonc2N)nc2c(-c3cccc(NC(=O)Nc4cccc(C#N)c4)c3)ncc(OCCCN)c21,4.72
15,CN(C)Cc1cc2c(O)c(Cc3ccccc3)ccc2o1,2.65
16,C=C(F)c1sc(CNCCCNc2nc3ccccc3[nH]2)c(C)c1Br,57.5
17,O=C(Cc1c[nH]cn1)Nc1cccc(-c2ccc(-c3nc4cc(C(F)(F)F)ccc4[nH]3)cc2)c1,3.54
18,CC1(C)CCCN(c2ncc(-c3cccc(CNCc4ccccc4O)c3)cn2)C1,2.91
19,COc1cc2nc(N3CCC(CNC(=O)c4ccc(-c5ccc(C#N)cc5C)cc4)CC3)nc(N)c2cc1OC,1.67
20,CN(C)CCc1coc2ccc(C(=O)Nc3ccc(-c4ccc(O)cc4)cc3)cc12,4.69

# Target: Hexose transporter 1 (Plasmodium falciparum) (UniProt O97467)
# Assay: ST_JUDE_LEISH: Cytotoxicity at 2uM final concentration against transgenic Leishmania Mexicana promastigotes LmPfHT that are glucose transport deficient and complemented with the Plasmodium falciparum hexose transporter. Activity is measured by DNA content using SYBR green in vitro
# Assay type: functional
row,Structure (SMILES),inhibition [%]
1,Oc1ccc(CCNc2nc(NCCCOc3ccccc3-c3ccc(F)cc3)nc(N3CCNCC3)n2)cc1,14.8
2,Cc1cccc(-n2nc(C)c3c2NC(=O)CC3C(=O)c2ccc(Cl)s2)c1 (stereo not given),4.4
3,COc1cc2c(cc1N1CCN(C)CC1)N(C(=O)Nc1ccc(-c3ccncc3)c(Cl)c1Cl)CC2,0.34
4,COc1c(Br)cc(Br)cc1C(C)=O,3.58
5,C[C@H](NC(=O)[C@H](Cc1ccccc1)NC(=O)OC(C)(C)C)C(=O)N[C@@H](CC1CCCCC1)C(O)CN (stereo not given in full),0.84
6,Cc1ccc(Cn2nc(Cl)c(N3CCCNCC3)cc2=O)cc1NC(=O)Nc1ccc(-c2ccccc2)cc1,1.72
7,O=C(NCc1ccccc1)Nc1ccc(-c2cccc(-c3nc4cc(C(F)(F)F)ccc4[nH]3)c2)cc1,-0.18
8,O=C(Nc1ccc(OC2CCN(Cc3ccc(F)cc3)C2)c(Cl)c1)c1ccccc1 (stereo not given),9.58
9,Cc1cccc2nc(-c3ccc(-c4cccc(CN5CCN(CC6CCCN(C)C6)CC5)c4)s3)[nH]c12 (stereo not given),-3.27
10,OC(CNCc1ccccc1OCc1ccccc1)c1cccc(I)c1 (stereo not given),5.42
11,Cc1cc(N(CCO)CCCN2CCCCC2)nc(Nc2ccc(Cl)cc2)n1,1.35
12,CS(=O)(=O)N1CC2(CCN(CCC(NC(=O)Nc3ccccc3)c3ccc(Cl)c(Cl)c3)CC2)c2ccccc21 (stereo not given),3.17
13,CNCCNCc1ccc(-c2ccc(-c3nc4cc(F)ccc4[nH]3)s2)cc1,7.79
14,COc1ccc(N2CCN(CCCN3CCN(C(=O)c4ccc(/C=C/c5ccc(Cl)c(Cl)c5)cc4)CC3)CC2)c(OC)c1,6.21
15,N#Cc1ccc(CN2CCC(Oc3ccc(NC(=O)c4cccs4)cc3)C2)cc1 (stereo not given),-0.99
16,Oc1ccc2[nH]c(-c3ccc(OC(F)(F)F)cc3)nc2c1CNC1CCCC1,3.35
17,CC(C)Oc1ccc2ccccc2c1CNCCCCCCNCc1c(OC(C)C)ccc2ccccc12,-0.9
18,Cc1cc(O)c(-c2cc(C(=O)Nc3cccnc3)[nH]n2)cc1C,4.46
19,Cc1cc(-c2ccc(NC(=O)N3CCc4cc(Cl)c(N5CCN(C)CC5)cc43)cc2)ccc1C#N,77.2
20,CC(=O)N1N=C(c2ccc(Cl)cc2)Sc2c1nc(-c1ccccc1)n2C(C)=O,1.84

row,Structure (SMILES),inhibition [%]
1,COCCn1c(-c2cccc(Cl)c2)nn(-c2ccc([N+](=O)[O-])cc2Cl)c1=S,6.65
2,Cc1c(CCNC(=O)CCCN2CC(C)CC(C)C2)c2ccccc2n1C (stereo not given),3.38
3,Cc1cc(N[C@@H](Cc2ccccc2)C(=O)NCCc2ccccc2)nc(NCC2CCCCC2)n1,3.86
4,Cn1c(NC(=O)c2ccc(CNC(=O)c3ccc(O)c(-c4ccc(Cl)c(Cl)c4)c3)cc2)nc2ccccc21,3.37
5,CC1CCCCC1N(C)C1CCN(CCCNC(=O)C=Cc2cccc(C(F)(F)F)c2)CC1 (stereo not given),2.29
6,COc1ccc(-c2ccc(NC(=O)c3ccc(Cl)cc3)cc2)cc1CN1CCCN(C)CC1,4.81
7,CN1CCC(N(Cc2ccc(-c3cnc(NCc4ccccc4)nc3)cc2)S(=O)(=O)c2ccccc2)CC1,12.1
8,O=S(=O)(NCCN1CCCC1)c1ccc(-c2ccccc2CNC2Cc3ccccc3C2)cc1,67.7
9,O=C(Nc1ccc(-c2nc3ccccc3[nH]2)cc1)c1ccc(Cl)s1,2.35
10,Cc1cc2c(cc1C(F)(F)F)N(C(=O)Nc1ccc(C(=O)NCCN3CCCC3)cc1)CC2,1.86
11,NC(=O)c1cccc(C(=O)Nc2cccc(-c3cccc(-c4nc5cc(C(F)(F)F)ccc5[nH]4)c3)c2)c1,0.13
12,Cc1cc(=NN=Cc2ccc(F)cc2)c2cc(C(F)(F)F)ccc2[nH]1,2.57
13,Cc1cccc(-c2nn(-c3ccccc3)cc2C(=O)Nc2nnc(C)o2)c1,-1.47
14,CCn1c(-c2nonc2N)nc2c(-c3cccc(NC(=O)Nc4cccc(C#N)c4)c3)ncc(OCCCN)c21,2.23
15,CN(C)Cc1cc2c(O)c(Cc3ccccc3)ccc2o1,4.63
16,C=C(F)c1sc(CNCCCNc2nc3ccccc3[nH]2)c(C)c1Br,73.8
17,O=C(Cc1c[nH]cn1)Nc1cccc(-c2ccc(-c3nc4cc(C(F)(F)F)ccc4[nH]3)cc2)c1,3.75
18,CC1(C)CCCN(c2ncc(-c3cccc(CNCc4ccccc4O)c3)cn2)C1,2.13
19,COc1cc2nc(N3CCC(CNC(=O)c4ccc(-c5ccc(C#N)cc5C)cc4)CC3)nc(N)c2cc1OC,1.27
20,CN(C)CCc1coc2ccc(C(=O)Nc3ccc(-c4ccc(O)cc4)cc3)cc12,4.41
